Luciferase inh – inhibitors of firefly (Photinus pyralis) luciferase | purified P. pyralis luciferase, luminescence, biochemical | Potency, µM (highest dose often 115 µM), most hits filed as inhibitors | AID 1347043 | hit rate 2.5% among 76,000 | P08659; note: nearly all actives have a fitted effect of over 65% in size
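Inhibitors were tested against purified firefly luciferase in a biochemical, low-substrate format (both substrates at 10uM) and luminescence measured with a CCD imager.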
NPR1 antag – blocks ANP-stimulated signaling of human Npr1 receptor. P16066. HEK293 hNpr1 GloSensor cGMP, ANP-stimulated luminescence. Potency, µM (top dose mostly 46.3 µM), inactives show top-dose activity change, negative = inhibition, actives largely listed as inhibitors. hit rate 1.6% among 76,000. AID 1347048; calls by dose curve; note: nearly all actives have a fitted effect of over 60% in size
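HEK293 cells stably expressing human Npr1 and cGMP GloSensor pGS-40F, loaded 2 h with 2% GloSensor reagent, given compound 30 min at room temperature. Luminescence read before and 20 min after 0.1 nM hNppA.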
HEK cytotox – kills HEK 293 cells. HEK 293 viability, ATP luminescence (CellTiter-Glo), 48-72 h. hit rate 6.6% among 94,000. Potency, µM (highest dose often 115 µM), without a hit: at the highest dose activity change, negative = cytotoxicity, most hits filed as inhibitors; note: nearly all actives have a fitted effect of over 60% in size
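Viability of HEK 293 cells, plated at 250 cells/well, was judged by cellular ATP after compound treatment for 48 or 72 hr. Luminescence was imaged 10 min after CellTiter-Glo addition at room temperature.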
NIH3T3 tox – cytotoxic compounds in NIH 3T3 cells. NIH 3T3 viability, CellTiter-Glo ATP luminescence, 48-72 h. Potency, µM (highest dose often 96.7 µM), for inactives: at the highest dose activity change, negative = cytotoxicity, actives largely listed as inhibitors. hit rate 4.3% among 94,000; note: nearly all actives have a fitted effect of over 55% in size
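ATP-dependent luminescence (CellTiter-Glo) served as the viability signal for NIH 3T3 cells treated with compound for 48 or 72 hr at 37 °C.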
Active calls of the source: *; [ ] = dose if it differs, or a comment. Shown are actives, neighbours in structure and some others; about 11% of the full set was active somewhere. Unless noted, calls come from the whole dose curve; as a rule, active = well fitted curve in the direction sought with a large enough effect; inconclusive = small, poorly fitted or top-dose-only effect, or another doubt; inactive = no such curve, though single readings can be large; an effect the other way counts as inactive or inconclusive. % is set by controls: 0 for no effect and ±100 for the full control effect; potency is the fitted concentration of half-maximal effect.

`O=C(NCc1ccccc1)c1cn2cc(-c3ccc(F)cc3)sc2n1` gave HEK cytotox -8.6% and NIH3T3 tox -33.7%.
`COc1ccc(CC(=O)N2CC(N3C(=O)c4c(c(C)nn4-c4ccccc4)C3C)C2)cc1` (centres undefined) gave HEK cytotox 39.8µM* and NIH3T3 tox inconclusive.
Screening O=C(NCCc1ccccc1F)c1ccc2oc(-c3cccnc3)nc2c1 returned HEK cytotox -19.6% and NIH3T3 tox inconclusive.
For CC(C)CN1CC[C@H](c2nc3ccccc3n2C)C1 the results were Luciferase inh 22.4µM*, NPR1 antag -0.3%[70.6 µM], HEK cytotox inconclusive and NIH3T3 tox -24.4%[230 µM].
`COc1ccccc1-c1nnc2ccc(C(=O)N3CCOCC3)cn12` gave HEK cytotox -1.2%[172 µM] and NIH3T3 tox 1.7%[138 µM].
`CS(=O)(=O)c1ccc(CN2CCOC[C@H]2c2ncc(-c3ccc(Cl)cc3)[nH]2)cc1` gave Luciferase inh inactive, NPR1 antag -10.0%[70.6 µM], HEK cytotox -29.7%[172 µM] and NIH3T3 tox inconclusive.
`O=C(c1ccc(Cl)nc1)N1CCCC(C(=O)N2CCC(c3nc4ccncc4[nH]3)C2)C1` (centres undefined) gave HEK cytotox -3.5% and NIH3T3 tox -23.8%.
For Cn1cc(-c2cnc(Nc3ccc(F)c(Cl)c3)c3c2CCO3)cn1 the results were Luciferase inh inactive, NPR1 antag -10.0%[70.6 µM], HEK cytotox inconclusive and NIH3T3 tox -40.3%[138 µM].
CCN(CC)C(=O)c1cccc(-c2ccc(OCCn3ccnc3)cc2)c1 was read as Luciferase inh inactive, NPR1 antag -25.2%, HEK cytotox 44.7µM* and NIH3T3 tox inconclusive.
CC1(c2ccccc2)N(Cc2ccccc2)C(=O)OC12CCN(C(=O)COc1ccccc1)CC2 (centres undefined) was read as Luciferase inh inactive, NPR1 antag 1.6%, HEK cytotox inconclusive and NIH3T3 tox 28.2µM*.
COc1ccc(-c2noc([C@@H]3C[C@@H](O)CN3Cc3ccccc3)n2)cc1 was read as Luciferase inh inconclusive, NPR1 antag -30.3%[70.6 µM], HEK cytotox inconclusive and NIH3T3 tox inconclusive.
Screening O=C(N[C@H]1CO[C@H]2[C@@H]1OC[C@@H]2Nc1nccc(-c2ccc(-c3ccccc3)cc2)n1)c1ccc2c(c1)OCO2 returned Luciferase inh inactive, NPR1 antag -1.5%, HEK cytotox 0.3% and NIH3T3 tox -6.3%.
For O=C(Nc1ccncc1)c1ccnc(-c2nnc3ccc(N4CCOCC4)nn23)c1 the results were Luciferase inh inactive, NPR1 antag 4.0%[70.6 µM], HEK cytotox -5.8%[172 µM] and NIH3T3 tox 89.1µM*.
Screening COc1cccc(CN2Cc3nc(N(C)c4ccccc4)ccc3OCC2=O)c1 returned Luciferase inh inconclusive, NPR1 antag inconclusive, HEK cytotox 89.1µM* and NIH3T3 tox inconclusive.
Screening COc1ccc(-c2ccc3c(n2)CN(Cc2ccccc2)C(=O)CO3)cc1F returned Luciferase inh inactive, NPR1 antag -17.4%[70.6 µM], HEK cytotox 79.4µM* and NIH3T3 tox 79.4µM*.
For O=C(c1c(-c2cncnc2)cc(=O)n2c1CCCC2)N1CCC(Cc2ccccc2)CC1 the results were HEK cytotox -8.2% and NIH3T3 tox -10.5%.
Screening O=C(NC1CCN(c2cc(-c3ccc(Cl)cc3)[nH]n2)C1)c1ccccc1 (centres undefined) returned Luciferase inh inactive, NPR1 antag -8.1%, HEK cytotox inconclusive and NIH3T3 tox inconclusive.
`CC#CCn1cc2c3c(cccc31)[C@H](CC(C)C)N[C@H](C(=O)NCc1ccccc1)C2` gave Luciferase inh inactive, NPR1 antag -21.2%[70.6 µM], HEK cytotox 63.1µM* and NIH3T3 tox inconclusive.
`Cc1ccc(Nc2ccnc(N3CCC(NC(=O)N(C)C)CC3)n2)cc1` gave HEK cytotox inconclusive and NIH3T3 tox 44.7µM*.
For CC(=O)NCc1nnc2n1C(C(=O)NCc1ccccc1)CC2 (centres undefined) the results were HEK cytotox 0.4% and NIH3T3 tox -24.4%.
O=C(CCn1cnnn1)N1CCCC(CCc2cccc(C(F)(F)F)c2)C1 (centres undefined) was read as Luciferase inh inactive, NPR1 antag -12.7%, HEK cytotox 17.8µM* and NIH3T3 tox inconclusive.
`CC(C)(C)c1ccc(-n2ncc3c2CCCC3NC(=O)c2c[nH]c(=O)[nH]c2=O)cc1` (centres undefined) gave Luciferase inh inconclusive, NPR1 antag 8.91µM*, HEK cytotox 31.6µM* and NIH3T3 tox inconclusive.
Screening CC(C)C[C@@H]1N[C@H](C(=O)NCC2CC2)Cc2cn(Cc3nccn3C)c3cccc1c23 returned Luciferase inh inactive, NPR1 antag -3.2%[70.6 µM], HEK cytotox 35.5µM* and NIH3T3 tox 63.1µM*.

From PubChem BioAssay
